Test results as given in PubChem BioAssay (EPA / NIEHS).
“And” between values parts separate entries of the source, which are not always exact repeats. Equal values may be shown once. The source made the active and inactive calls. The calls were made as follows: active = hit-call score of the fitted dose curve at least 0.9, where 1 is the maximum; inactive = score below 0.9.

What was measured:
[1] = ATG_EGR_CIS: Attagene CIS-FACTORIAL HepG2 Assay for human Early Growth Response 1 (EGR1) (AID 2282938); settings: HepG2 Attagene CIS-FACTORIAL EGR reporter mRNA; actives raise or lower the signal
How it was run: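 Endogenous TF activity in HepG2 liver cells was gauged through cis-promoter reporter constructs transiently transfected. After 24 h dosing, reporter mRNA was quantified by RT-PCR and capillary electrophoresis, and curves fitted in both directions versus DMSO.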

[2] = ATG_M_19_CIS: Attagene CIS-FACTORIAL HepG2 Assay for M19 Transcription Factor (Internal Marker) (AID 2282939); settings: HepG2 Attagene CIS-FACTORIAL M19 internal marker reporter; actives raise or lower the signal
How it was run: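 HepG2 cells transiently transfected with cis-regulated multiple reporter transcription units were dosed for 24 h; reporter mRNA was quantified by RT-PCR, 6-FAM primer-extension labelling, HpaI digestion and capillary electrophoresis, with bidirectional fitting against DMSO baseline.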

[3] = ATG_Ets_CIS: Attagene CIS-FACTORIAL HepG2 Assay for human Erythroblast Transformation Specific (ETS) (AID 2282941); settings: HepG2 ETS cis-reporter transcription; AC50: actives raise or lower the signal unless noted; outcome: actives raise or lower the signal unless noted
How it was run: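 Steps: transfect HepG2 with multiple reporter units; treat compound 24 h; isolate RNA, DNase-treat, reverse-transcribe; PCR-amplify, label with 6-FAM, digest with HpaI; separate by capillary electrophoresis. Activity fitted both directions versus DMSO.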

[4] = biological target: Hepatocyte nuclear factor 3-beta (Homo sapiens) (UniProt Q9Y261); test: ATG_FoxA2_CIS: Attagene CIS-FACTORIAL HepG2 Assay for human Forkhead box A2 (FOXA2) (AID 2282942); settings: HepG2 cis-reporter transcription factor activity, 24 h; actives raise or lower the signal
How it was run: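 Endogenous transcription factor activity was read in HepG2 cells carrying transiently transfected cis-promoter reporter units. After 24 h dosing, reporter mRNA was quantified by RT-PCR and capillary electrophoresis, and values fitted bidirectionally versus DMSO.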

[5] = ATG_GATA_CIS: Attagene CIS-FACTORIAL HepG2 Assay for human GATA Binding Protein (AID 2282944); settings: HepG2 GATA cis-element reporter, Attagene multiplex mRNA; actives raise or lower the signal
How it was run: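 HepG2 cells transiently transfected with multiplexed cis-element reporter units reflecting endogenous transcription factor activity; reporter mRNA measured after 24 h dosing by RT-PCR, 6-FAM labeling, HpaI digestion and capillary electrophoresis. Bidirectional fitting versus DMSO baseline.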

[6] = ATG_GRE_CIS: Attagene CIS-FACTORIAL HepG2 Assay for human Glucocorticoid Response Elements (GRE) (AID 2282947); settings: HepG2 GRE cis-reporter, Attagene multiplex mRNA; AC50: actives raise or lower the signal unless noted; outcome: actives raise or lower the signal unless noted
How it was run: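 Following 24 h chemical exposure of transiently transfected HepG2 cells, total RNA was reverse-transcribed and reporter cDNA amplified, fluorescently labelled and sized by capillary electrophoresis. Signal gain or loss was fitted relative to DMSO vehicle.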

[7] = ATG_FoxO_CIS: Attagene CIS-FACTORIAL HepG2 Assay for human Forkhead box O (FoxO) (AID 2282943); settings: HepG2 Attagene cis-reporter, FoxO element, mRNA; actives raise or lower the signal
How it was run: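 24 h chemical exposure, HepG2 with transient cis-MRTU transfection. RNA extraction, oligo(dT) RT, reporter-specific PCR, primer-extension labelling, HpaI digestion, CE fragment analysis; bidirectional fit, DMSO baseline.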

[8] = biological target: Bile acid receptor (Homo sapiens) (UniProt Q96RI1); test: ATG_IR1_CIS: Attagene CIS-FACTORIAL HepG2 Assay for human Nuclear Receptor Subfamily 1 Group H Member 4 (NR1H4), IR1 submotif (AID 2282946); settings: IR1 reporter transcription, actives raise or lower the signal
How it was run: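 Transient MRTU transfection, HepG2; 24 h dosing; RNA → RT-PCR → 6-FAM primer extension → HpaI digest → capillary electrophoresis fluorescence. Gain/loss of signal fitted relative to DMSO.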

[9] = ATG_GLI_CIS: Attagene CIS-FACTORIAL HepG2 Assay for human Zinc Finger Protein GLI1 (AID 2282945); settings: HepG2, Attagene cis-factorial reporter mRNA, GLI element; actives raise or lower the signal
How it was run: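 HepG2 cells transiently transfected with cis-promoter multiplexed reporter units report endogenous transcription factor activity. After 24 h chemical exposure, reporter mRNA was quantified by RT-PCR, 6-FAM labelling, HpaI digestion and capillary electrophoresis, with bidirectional fitting against DMSO.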

Measured: AC50

Chain of Hepatocyte nuclear factor 3-beta (Homo sapiens) (Q9Y261 whole entry, looked up): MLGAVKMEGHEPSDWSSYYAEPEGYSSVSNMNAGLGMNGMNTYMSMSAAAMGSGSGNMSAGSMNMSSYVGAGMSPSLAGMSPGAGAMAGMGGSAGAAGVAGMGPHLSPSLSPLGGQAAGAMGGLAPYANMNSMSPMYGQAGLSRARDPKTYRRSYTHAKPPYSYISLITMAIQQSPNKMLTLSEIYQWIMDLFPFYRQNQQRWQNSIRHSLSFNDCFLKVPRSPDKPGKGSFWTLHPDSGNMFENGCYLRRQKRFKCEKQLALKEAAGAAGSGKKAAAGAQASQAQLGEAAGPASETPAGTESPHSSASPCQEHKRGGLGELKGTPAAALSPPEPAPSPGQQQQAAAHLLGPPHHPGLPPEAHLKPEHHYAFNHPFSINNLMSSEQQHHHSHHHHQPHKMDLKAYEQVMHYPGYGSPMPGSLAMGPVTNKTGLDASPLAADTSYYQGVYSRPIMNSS
Chain of Bile acid receptor (Homo sapiens) (Q96RI1 whole entry, looked up): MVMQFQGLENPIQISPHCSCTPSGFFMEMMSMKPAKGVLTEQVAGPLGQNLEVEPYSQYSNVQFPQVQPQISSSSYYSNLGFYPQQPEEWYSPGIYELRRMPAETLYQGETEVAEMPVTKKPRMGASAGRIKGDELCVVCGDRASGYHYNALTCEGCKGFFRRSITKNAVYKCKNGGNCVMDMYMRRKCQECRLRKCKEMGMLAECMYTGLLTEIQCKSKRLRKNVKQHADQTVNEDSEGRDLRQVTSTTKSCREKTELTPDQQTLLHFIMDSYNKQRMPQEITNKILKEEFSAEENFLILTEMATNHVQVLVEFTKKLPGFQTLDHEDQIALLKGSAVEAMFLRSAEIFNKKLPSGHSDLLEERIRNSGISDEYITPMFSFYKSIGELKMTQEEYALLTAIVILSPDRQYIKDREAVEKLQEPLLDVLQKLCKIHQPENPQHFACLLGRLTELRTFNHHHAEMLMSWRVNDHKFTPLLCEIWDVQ

CC(C)c1c(C(=O)Nc2ccccc2)c(-c2ccccc2)c(-c2ccc(F)cc2)n1CC[C@@H](O)C[C@@H](O)CC(=O)O
active: [1] 94.5 µM and 28.3 µM
inactive: [2] | [3] | [4] | [5] | [6]

C=CC(=O)OCCN(CC)CC
active: [1] 54.4 µM
not listed: [6] | [9]
inactive: all other assays above

CC(O)COc1ccccc1 (stereo unspecified)
not listed: [6] | [7]
inactive: all other assays above

FC(F)(F)N1C(F)(F)C(F)(F)OC(F)(F)C1(F)F
not listed: [8]
inactive: all other assays above

CCCCCCCCCCCCOC(=O)c1cc(O)c(O)c(O)c1
not listed: [8] | [9]
inactive: all other assays above

CCCCCCCCCCCC
not listed: [8]
inactive: all other assays above

O=C(O)c1cccc(C(=O)O)n1
not listed: [6] | [7] | [8]
inactive: all other assays above

O=S(=O)(O)c1ccc2cc(O)ccc2c1
not listed: [8] | [9]
inactive: all other assays above

CCCC=O
not listed: [6] | [7] | [8]
inactive: all other assays above

CCCCCCCCCCCCCCCCCC[N+](C)(C)Cc1ccccc1
not listed: [6] | [7] | [8]
inactive: all other assays above

CCCCCCCCCCCCCCC
not listed: [7] | [8]
inactive: all other assays above

CCCCC(CC)C(=O)O (stereo unspecified)
not listed: [6] | [7] | [8]
inactive: all other assays above

CC1CCC(C(=O)O)CC1 (stereo unspecified)
not listed: [6] | [7]
inactive: all other assays above

CC(C)[C@@H]1CC[C@@H](C)C[C@H]1O
not listed: [6] | [7] | [8]
inactive: all other assays above

CNNCc1ccc(C(=O)NC(C)C)cc1
not listed: [8]
inactive: all other assays above

N=C(N)c1ccc(OCCCCCOc2ccc(C(=N)N)cc2)cc1
active: [1] 87.5 µM
not listed: [8]
inactive: all other assays above

COc1cc([N+](=O)[O-])ccc1N
not listed: [9]
inactive: all other assays above

CS(=O)(=O)c1ccc([C@@H](CC2CCCC2)C(=O)Nc2cnccn2)cc1Cl
inactive: [2] | [3] | [4] | [5] | [9]
active: [1] 50.6 µM

C=CC(=O)OCC(CO)(COCC(COC(=O)C=C)(COC(=O)C=C)COC(=O)C=C)COC(=O)C=C
active: [1] 3.04 µM | [2] 16.2 µM | [7] 3.66 µM
not listed: [8]
inactive: all other assays above

CCC(C)c1nccnc1OC (stereo unspecified)
not listed: [8]
inactive: all other assays above

c1cnc2c(c1)ccc1cccnc12
not listed: [8] | [9]
inactive: all other assays above

CC(C)C=O
not listed: [7] | [8]
inactive: all other assays above

O=C(OC(=O)C(F)(F)C(F)(F)F)C(F)(F)C(F)(F)F
not listed: [7]
inactive: all other assays above

CCCCN(C)C
not listed: [6] | [7]
inactive: all other assays above

O=C(CCCN1CCC(O)(c2ccc(Cl)cc2)CC1)c1ccc(F)cc1
inactive: [2] | [3] | [4]
active: [1] 33.4 µM | [7] 52.7 µM | [5] 52.8 µM | [6] 52 µM

O=C(c1ccccc1)c1ccccc1
not listed: [8]
inactive: all other assays above

NS(=O)(=O)O
not listed: [6] | [7] | [8]
inactive: all other assays above

CCc1ccccc1O
not listed: [8]
inactive: all other assays above

O=C(O)C(=O)O
not listed: [7] | [8]
inactive: all other assays above

CCC1CO1 (stereo unspecified)
not listed: [7] | [8]
inactive: all other assays above

Oc1c(Cl)cc(Cl)cc1Sc1cc(Cl)cc(Cl)c1O
not listed: [9]
inactive: all other assays above

COC1=CC(=O)C[C@@H](C)[C@]12Oc1c(Cl)c(OC)cc(OC)c1C2=O
not listed: [9]
inactive: all other assays above

CCCCCCCCCC=CCC1CC(=O)OC1=O (stereo unspecified)
not listed: [7]
inactive: all other assays above

O=C(NO)c1ccccc1
not listed: [8]
inactive: all other assays above

COC(=O)CC(C(C)=O)C(=O)OC (stereo unspecified)
not listed: [7] | [8]
inactive: all other assays above
